According to PubChem BioAssay AID2284065 (EPA ToxCast):
Active and inactive are the calls of the source. Rule for the calls: active = hit-call score of the fitted dose curve at least 0.9, where 1 is the maximum; inactive = score below 0.9.

The compounds below were run against CYP2C8, CYP2C8 (gene 1558) (UniProt P10632) (assay: ERF_FR_ADME_hCYP2C8: Eurofins (ERF) CYP450-related Enzyme Activity (ADME) Assay for CYP2C8).
Sequence of CYP2C8, CYP2C8 (gene 1558) (P10632 whole entry, looked up): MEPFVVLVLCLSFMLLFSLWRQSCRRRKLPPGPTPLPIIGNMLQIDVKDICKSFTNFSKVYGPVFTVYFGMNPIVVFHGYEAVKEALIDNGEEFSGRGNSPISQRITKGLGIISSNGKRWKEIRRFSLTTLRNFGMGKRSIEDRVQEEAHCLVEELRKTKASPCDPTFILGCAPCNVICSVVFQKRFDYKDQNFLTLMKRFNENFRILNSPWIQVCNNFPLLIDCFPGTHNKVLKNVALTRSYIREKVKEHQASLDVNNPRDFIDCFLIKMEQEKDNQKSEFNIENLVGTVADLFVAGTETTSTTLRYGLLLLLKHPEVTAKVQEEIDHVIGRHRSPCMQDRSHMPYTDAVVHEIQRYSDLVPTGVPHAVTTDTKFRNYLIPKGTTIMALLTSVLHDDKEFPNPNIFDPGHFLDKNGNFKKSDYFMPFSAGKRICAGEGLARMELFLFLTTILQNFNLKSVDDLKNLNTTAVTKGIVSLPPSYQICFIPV
Experimental: ERF_FR_ADME_hCYP2C8 is a biochemical, single-readout assay that uses extracted gene-proteins in a cell-free assay. Measurements were taken 0.16 hour after chemical dosing in a 96-well plate. See CYP2C8 inhibition (HLM, amodiaquine substrate).ERF_FR_ADME_hCYP2C8 is an assay component calculated from the ERF_FR_ADME_hCYP2C8 assay. It is designed to measure enzyme activity using a type of enzyme reporter as detected by peak area response of desethylamodiaquine with HPLC-MS/MS technology.Data from the assay component ERF_FR_ADME_hCYP2C8 was analyzed at the assay endpoint, ERF_FR_ADME_hCYP2C8, in the positive analysis fitting direction relative to acetonitrile as the negative control and baseline of activity. Using a type of enzyme reporter, loss-of-signal activity can be used to understand changes in enzymatic activity as they relate to gene CYP2C8. To generalize the intended target to other relatable targets, this assay endpoint is annotated to the cyp intended target family, where the subfamily is […].
Assay cells are incubated for 10 minutes at 37C with 10 uM amodiaquine.
For COc1cc(CCC(=O)CC(=O)CCc2ccc(O)c(OC)c2)ccc1O, the AC50 was 1830 nM (active).
With CCCCC[C@H](O)CC(=O)CCc1ccc(O)c(OC)c1 the AC50 was 2270 nM (active).
